According to paper PMC7862700, “An all-to-all approach to the identification of sequence-specific readers for epigenetic DNA modifications on cytosine”:

How the values were obtained:
Experiment in all cases: DAPPL (digital affinity profiling via proximity ligation, sequencing); 10 mM Tris-HCl pH 7.5, 50 mM NaCl, 1 mM DTT, 4% glycerol, room temperature, 30 min; GST-TFs on glutathione beads, 16-mer random dsDNA library, 0.1% formaldehyde crosslink after washing; high values mean tight binding
[1] = target: T1, FLI1 (Homo sapiens, UniProt Q01543 1-452); details: protein: recombinant; tags: N-terminal GST; dsDNA, one strand shown
T1 sequence: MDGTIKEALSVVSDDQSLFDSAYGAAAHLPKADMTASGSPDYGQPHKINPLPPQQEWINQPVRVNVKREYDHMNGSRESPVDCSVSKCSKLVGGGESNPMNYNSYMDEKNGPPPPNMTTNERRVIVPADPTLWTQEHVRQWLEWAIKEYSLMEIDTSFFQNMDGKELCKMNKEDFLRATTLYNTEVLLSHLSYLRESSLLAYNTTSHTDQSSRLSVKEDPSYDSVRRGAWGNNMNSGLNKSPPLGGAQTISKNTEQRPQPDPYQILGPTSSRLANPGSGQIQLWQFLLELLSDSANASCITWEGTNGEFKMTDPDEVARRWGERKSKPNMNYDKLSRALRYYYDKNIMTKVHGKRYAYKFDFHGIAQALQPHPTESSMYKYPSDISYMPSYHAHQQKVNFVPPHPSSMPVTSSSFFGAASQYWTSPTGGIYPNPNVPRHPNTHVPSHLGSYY
Procedure, shortened: (§1)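 The binding signal reported is, for every hexamer, its read frequency for a factor over its read frequency for the tag-only sample. Reads came from pools of yeast-expressed, GST-fused human transcription factors on glutathione beads, barcoded with DNA and mixed with that sample, which were incubated with 200 nmole of a random double-stranded 16-mer DNA library in Tris/NaCl/DTT/glycerol buffer at room temperature for 30 min. After washing, the pools were crosslinked with 0.1% formaldehyde, proximity-ligated with BsaI/T4 ligase for 1 h at 37 °C, PCR-amplified and sequenced on an Illumina NextSeq500.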

[2] = target: T2, ELK1 (Homo sapiens, UniProt P19419 1-428); details: protein: recombinant; tags: N-terminal GST; dsDNA, one strand shown
T2 sequence: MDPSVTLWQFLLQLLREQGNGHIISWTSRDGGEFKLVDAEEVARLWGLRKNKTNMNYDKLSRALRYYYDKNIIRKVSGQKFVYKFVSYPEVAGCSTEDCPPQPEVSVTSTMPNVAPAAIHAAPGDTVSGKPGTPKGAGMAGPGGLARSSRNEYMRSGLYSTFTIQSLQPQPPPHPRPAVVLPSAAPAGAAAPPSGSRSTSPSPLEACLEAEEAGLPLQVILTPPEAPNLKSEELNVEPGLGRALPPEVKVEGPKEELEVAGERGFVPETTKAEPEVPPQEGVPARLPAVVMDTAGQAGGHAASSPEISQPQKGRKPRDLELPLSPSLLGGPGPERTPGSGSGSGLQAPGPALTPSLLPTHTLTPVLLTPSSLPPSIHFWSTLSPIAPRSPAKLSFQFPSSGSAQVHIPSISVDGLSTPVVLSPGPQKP
Procedure, shortened: as §1

[3] = target: T3, GABPA (Homo sapiens, UniProt Q06546 1-454); details: protein: recombinant; tags: N-terminal GST; dsDNA, one strand shown
T3 sequence: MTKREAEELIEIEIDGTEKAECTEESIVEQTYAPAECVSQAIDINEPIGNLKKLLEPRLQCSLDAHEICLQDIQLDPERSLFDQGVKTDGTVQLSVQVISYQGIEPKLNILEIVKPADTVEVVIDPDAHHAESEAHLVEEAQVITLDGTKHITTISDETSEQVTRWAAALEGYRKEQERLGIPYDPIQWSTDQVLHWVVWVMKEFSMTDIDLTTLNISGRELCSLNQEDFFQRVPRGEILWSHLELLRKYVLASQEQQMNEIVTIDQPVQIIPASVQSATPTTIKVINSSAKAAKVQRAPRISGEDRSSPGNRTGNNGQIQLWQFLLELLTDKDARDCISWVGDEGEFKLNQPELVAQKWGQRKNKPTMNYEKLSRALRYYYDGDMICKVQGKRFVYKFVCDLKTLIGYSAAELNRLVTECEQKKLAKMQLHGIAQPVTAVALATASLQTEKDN
Procedure, shortened: as §1

[4] = target: T4, ERG (Homo sapiens, UniProt P11308 1-479); details: protein: recombinant; tags: N-terminal GST; dsDNA, one strand shown
T4 sequence: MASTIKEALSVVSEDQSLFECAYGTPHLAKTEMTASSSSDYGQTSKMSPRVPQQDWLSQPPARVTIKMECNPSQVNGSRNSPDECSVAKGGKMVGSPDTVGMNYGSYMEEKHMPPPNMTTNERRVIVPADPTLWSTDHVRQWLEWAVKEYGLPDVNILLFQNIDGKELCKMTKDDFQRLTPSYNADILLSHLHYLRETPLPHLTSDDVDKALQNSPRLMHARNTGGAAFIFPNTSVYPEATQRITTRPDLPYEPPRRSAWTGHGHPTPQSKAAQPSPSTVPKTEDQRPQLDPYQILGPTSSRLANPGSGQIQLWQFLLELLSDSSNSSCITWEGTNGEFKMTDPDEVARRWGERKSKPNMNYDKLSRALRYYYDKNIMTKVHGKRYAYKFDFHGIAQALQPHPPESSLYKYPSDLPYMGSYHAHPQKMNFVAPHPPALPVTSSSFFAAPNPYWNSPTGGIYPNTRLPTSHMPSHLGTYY
Procedure, shortened: as §1

[5] = target: ELF1 (Homo sapiens, UniProt P32519 1-619); details: protein: recombinant; tags: N-terminal GST; dsDNA, one strand shown
Sequence of ELF1 (P32519 whole entry): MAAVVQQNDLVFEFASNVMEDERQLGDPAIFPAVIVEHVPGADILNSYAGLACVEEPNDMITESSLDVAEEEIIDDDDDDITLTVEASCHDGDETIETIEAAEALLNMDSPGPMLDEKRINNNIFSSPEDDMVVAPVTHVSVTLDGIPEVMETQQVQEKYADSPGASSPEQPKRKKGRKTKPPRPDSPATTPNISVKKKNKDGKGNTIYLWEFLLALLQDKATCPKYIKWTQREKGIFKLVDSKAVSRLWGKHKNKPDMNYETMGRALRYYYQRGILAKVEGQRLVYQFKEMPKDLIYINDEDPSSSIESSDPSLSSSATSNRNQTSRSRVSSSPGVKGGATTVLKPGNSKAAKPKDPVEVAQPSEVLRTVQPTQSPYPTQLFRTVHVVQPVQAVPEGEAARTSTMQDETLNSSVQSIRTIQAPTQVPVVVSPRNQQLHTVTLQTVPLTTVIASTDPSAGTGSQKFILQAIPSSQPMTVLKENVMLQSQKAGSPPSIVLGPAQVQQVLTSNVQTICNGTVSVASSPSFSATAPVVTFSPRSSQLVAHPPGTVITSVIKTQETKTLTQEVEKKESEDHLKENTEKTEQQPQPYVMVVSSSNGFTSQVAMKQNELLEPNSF
Procedure, shortened: as §1

[6] = target: SPI1 (Homo sapiens, UniProt P17947 1-270); details: protein: recombinant; tags: N-terminal GST; dsDNA, one strand shown
Procedure, shortened: as §1

[7] = target: SPIB (Homo sapiens, UniProt Q01892 1-262); details: protein: recombinant; tags: N-terminal GST; dsDNA, one strand shown
Sequence of SPIB (Q01892 whole entry): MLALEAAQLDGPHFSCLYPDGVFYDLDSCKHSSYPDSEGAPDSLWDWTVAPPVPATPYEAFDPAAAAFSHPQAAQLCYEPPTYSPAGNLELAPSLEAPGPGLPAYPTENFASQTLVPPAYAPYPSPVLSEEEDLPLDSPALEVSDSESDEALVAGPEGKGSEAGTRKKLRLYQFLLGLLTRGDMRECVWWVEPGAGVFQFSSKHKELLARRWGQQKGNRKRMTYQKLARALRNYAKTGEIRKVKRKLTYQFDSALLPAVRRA
Procedure, shortened: as §1

[8] = target: T5, FEV (Homo sapiens, UniProt Q99581 1-238); details: protein: recombinant; tags: N-terminal GST; dsDNA, one strand shown
T5 sequence: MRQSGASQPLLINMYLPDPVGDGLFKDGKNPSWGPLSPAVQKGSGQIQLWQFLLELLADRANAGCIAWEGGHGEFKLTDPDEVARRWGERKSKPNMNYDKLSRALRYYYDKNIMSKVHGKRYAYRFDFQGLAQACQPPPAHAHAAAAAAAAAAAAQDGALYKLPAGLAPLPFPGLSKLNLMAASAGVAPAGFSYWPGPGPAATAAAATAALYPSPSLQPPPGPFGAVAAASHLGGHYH
Procedure, shortened: as §1

[9] = target: ETV5 (Homo sapiens, UniProt P41161 1-510); details: protein: recombinant; tags: N-terminal GST; dsDNA, one strand shown
Sequence of ETV5 (P41161 whole entry): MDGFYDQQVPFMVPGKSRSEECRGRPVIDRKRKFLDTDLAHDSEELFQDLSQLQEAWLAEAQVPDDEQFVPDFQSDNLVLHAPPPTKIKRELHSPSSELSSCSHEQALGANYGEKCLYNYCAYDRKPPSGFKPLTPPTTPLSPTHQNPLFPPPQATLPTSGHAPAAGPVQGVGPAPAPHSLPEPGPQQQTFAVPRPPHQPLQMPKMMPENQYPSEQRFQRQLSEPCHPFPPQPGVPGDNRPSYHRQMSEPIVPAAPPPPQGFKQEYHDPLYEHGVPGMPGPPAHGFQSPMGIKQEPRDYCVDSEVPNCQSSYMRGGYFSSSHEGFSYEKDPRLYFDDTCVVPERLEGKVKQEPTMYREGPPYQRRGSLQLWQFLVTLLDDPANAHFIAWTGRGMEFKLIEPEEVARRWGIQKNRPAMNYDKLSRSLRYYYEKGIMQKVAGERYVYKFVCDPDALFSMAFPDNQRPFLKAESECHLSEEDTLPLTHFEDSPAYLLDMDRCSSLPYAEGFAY
Procedure, shortened: as §1

[10] = target: HSF1 (Homo sapiens, UniProt Q00613 1-529); details: protein: recombinant; tags: N-terminal GST; chain copies: 3; dsDNA, one strand shown
Sequence of HSF1 (Q00613 whole entry): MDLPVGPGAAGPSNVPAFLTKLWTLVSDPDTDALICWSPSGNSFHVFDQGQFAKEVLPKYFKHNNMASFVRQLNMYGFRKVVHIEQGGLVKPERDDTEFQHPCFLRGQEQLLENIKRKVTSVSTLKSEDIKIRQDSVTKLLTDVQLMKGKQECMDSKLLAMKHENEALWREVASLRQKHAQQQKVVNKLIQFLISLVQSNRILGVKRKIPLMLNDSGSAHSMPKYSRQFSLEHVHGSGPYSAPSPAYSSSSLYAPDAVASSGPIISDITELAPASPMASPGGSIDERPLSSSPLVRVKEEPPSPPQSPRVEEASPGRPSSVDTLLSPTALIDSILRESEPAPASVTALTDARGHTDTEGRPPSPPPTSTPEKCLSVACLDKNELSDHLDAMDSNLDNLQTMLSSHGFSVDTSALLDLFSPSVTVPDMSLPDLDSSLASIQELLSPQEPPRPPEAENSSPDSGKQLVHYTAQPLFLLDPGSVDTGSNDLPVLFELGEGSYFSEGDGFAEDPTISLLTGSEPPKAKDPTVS
Procedure, shortened: as §1

[11] = target: ELF4 (Homo sapiens, UniProt Q99607 1-663); details: protein: recombinant; tags: N-terminal GST; dsDNA, one strand shown
Sequence of ELF4 (Q99607 whole entry): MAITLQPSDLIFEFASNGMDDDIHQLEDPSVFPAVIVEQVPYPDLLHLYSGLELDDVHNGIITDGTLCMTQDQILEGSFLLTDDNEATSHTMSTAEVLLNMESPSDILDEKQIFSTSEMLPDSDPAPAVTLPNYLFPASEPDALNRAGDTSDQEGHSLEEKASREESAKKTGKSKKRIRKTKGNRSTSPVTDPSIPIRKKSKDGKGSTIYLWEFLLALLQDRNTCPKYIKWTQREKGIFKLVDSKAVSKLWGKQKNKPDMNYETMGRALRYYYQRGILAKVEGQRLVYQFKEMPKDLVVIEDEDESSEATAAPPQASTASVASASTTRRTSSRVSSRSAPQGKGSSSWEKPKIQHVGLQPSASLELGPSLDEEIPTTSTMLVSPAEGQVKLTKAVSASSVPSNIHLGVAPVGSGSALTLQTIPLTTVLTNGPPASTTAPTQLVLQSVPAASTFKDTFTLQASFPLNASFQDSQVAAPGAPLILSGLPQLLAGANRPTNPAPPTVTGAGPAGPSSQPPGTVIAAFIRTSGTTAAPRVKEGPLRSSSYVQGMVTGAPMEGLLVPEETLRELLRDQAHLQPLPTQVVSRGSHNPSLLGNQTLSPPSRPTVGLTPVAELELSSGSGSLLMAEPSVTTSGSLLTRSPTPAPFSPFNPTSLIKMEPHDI
Procedure, shortened: as §1

[12] = target: T6, ELF3 (Homo sapiens, UniProt P78545 1-371); details: protein: recombinant; tags: N-terminal GST; dsDNA, one strand shown
T6 sequence: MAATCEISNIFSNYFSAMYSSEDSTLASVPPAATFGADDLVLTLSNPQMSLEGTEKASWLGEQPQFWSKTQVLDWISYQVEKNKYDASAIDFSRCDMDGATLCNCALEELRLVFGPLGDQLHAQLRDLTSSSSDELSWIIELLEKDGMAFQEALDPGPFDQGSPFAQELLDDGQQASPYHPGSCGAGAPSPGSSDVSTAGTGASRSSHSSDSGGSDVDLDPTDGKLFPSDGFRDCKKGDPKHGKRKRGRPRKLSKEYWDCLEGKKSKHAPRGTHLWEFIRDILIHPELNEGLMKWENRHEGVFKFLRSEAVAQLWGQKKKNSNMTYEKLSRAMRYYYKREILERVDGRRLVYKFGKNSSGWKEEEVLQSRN
Procedure, shortened: as §1

[13] = target: ETV1 (Homo sapiens, UniProt P50549 1-477); details: protein: recombinant; tags: N-terminal GST; dsDNA, one strand shown
Sequence of ETV1 (P50549 whole entry): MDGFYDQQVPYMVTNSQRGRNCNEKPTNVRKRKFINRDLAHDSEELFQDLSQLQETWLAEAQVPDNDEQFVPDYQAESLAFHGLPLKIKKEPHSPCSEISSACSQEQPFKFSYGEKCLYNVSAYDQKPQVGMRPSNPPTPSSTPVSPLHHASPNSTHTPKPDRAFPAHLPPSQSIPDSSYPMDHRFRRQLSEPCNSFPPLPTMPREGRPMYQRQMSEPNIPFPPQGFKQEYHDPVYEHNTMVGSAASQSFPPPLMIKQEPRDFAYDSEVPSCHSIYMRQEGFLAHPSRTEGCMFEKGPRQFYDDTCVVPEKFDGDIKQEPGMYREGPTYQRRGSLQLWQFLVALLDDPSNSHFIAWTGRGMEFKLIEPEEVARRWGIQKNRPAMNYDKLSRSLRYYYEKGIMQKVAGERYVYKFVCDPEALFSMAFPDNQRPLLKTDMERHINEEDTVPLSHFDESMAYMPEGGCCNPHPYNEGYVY
Procedure, shortened: as §1

[14] = target: T7, EHF (Homo sapiens, UniProt Q9NZC4 1-300); details: protein: recombinant; tags: N-terminal GST; dsDNA, one strand shown
T7 sequence: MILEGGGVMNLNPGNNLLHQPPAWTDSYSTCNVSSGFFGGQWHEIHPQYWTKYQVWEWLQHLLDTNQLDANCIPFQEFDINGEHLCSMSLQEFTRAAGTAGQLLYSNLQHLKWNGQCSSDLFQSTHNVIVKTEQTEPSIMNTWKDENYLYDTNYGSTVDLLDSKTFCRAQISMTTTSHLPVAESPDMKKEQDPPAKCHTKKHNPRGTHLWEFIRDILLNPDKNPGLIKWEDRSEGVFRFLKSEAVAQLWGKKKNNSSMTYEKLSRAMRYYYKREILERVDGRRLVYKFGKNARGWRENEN
Procedure, shortened: as §1

[15] = target: T8, ELK3 (Homo sapiens, UniProt P41970 1-407); details: protein: recombinant; tags: N-terminal GST; dsDNA, one strand shown
T8 sequence: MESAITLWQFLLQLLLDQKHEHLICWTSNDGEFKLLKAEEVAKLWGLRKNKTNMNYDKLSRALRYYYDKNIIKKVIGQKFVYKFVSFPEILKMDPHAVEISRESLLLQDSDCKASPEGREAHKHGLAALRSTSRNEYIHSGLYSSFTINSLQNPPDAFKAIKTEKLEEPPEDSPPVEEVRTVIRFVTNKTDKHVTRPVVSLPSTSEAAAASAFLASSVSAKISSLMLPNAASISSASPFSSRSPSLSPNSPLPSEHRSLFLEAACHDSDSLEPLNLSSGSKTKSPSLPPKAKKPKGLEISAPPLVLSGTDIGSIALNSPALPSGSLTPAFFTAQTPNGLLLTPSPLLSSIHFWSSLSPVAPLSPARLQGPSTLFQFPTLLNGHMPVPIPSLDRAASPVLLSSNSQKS
Procedure, shortened: as §1

[16] = target: T9, ETV2 (Homo sapiens, UniProt O00321 1-342); details: protein: recombinant; tags: N-terminal GST; dsDNA, one strand shown
T9 sequence: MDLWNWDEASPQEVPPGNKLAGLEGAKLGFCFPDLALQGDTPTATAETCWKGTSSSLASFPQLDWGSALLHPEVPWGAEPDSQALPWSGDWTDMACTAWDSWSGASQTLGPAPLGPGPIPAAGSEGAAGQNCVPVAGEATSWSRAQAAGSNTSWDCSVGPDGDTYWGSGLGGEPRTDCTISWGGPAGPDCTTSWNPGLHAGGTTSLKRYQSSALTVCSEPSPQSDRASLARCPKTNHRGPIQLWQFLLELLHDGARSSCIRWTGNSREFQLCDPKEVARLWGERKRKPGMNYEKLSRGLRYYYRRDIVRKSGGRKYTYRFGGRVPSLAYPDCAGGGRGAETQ
Procedure, shortened: as §1

[17] = target: CRX (Homo sapiens, UniProt O43186 1-299); details: protein: recombinant; tags: N-terminal GST; dsDNA, one strand shown
Sequence of CRX (O43186 whole entry): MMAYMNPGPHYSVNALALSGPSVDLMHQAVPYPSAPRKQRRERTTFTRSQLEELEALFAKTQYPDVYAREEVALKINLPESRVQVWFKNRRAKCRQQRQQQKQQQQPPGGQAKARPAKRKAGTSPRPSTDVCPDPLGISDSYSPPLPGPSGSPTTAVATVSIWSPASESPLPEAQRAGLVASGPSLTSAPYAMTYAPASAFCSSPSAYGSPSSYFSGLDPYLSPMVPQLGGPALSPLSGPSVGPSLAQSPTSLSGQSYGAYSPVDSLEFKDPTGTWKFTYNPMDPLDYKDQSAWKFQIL
Procedure, shortened: as §1

AATGGA was tested, and the binding signal [1] was 1.01 fold enrichment (6-mer frequency, TF over GST control), the binding signal [2] was 1.01 fold enrichment (6-mer frequency, TF over GST control) and the binding signal [3] was 1.01 fold enrichment (6-mer frequency, TF over GST control). The binding signal [4] was 1.06 fold enrichment (6-mer frequency, TF over GST control), the binding signal [5] was 1.03 fold enrichment (6-mer frequency, TF over GST control) and the binding signal [6] was 1.06 fold enrichment (6-mer frequency, TF over GST control). For the same sequence, the binding signal [7] was 1.06 fold enrichment (6-mer frequency, TF over GST control), the binding signal [8] was 1.09 fold enrichment (6-mer frequency, TF over GST control) and the binding signal [9] was 1.05 fold enrichment (6-mer frequency, TF over GST control). For the same sequence, the binding signal [10] was 1.12 fold enrichment (6-mer frequency, TF over GST control), the binding signal [11] was 1.08 fold enrichment (6-mer frequency, TF over GST control) and the binding signal [12] was 1.05 fold enrichment (6-mer frequency, TF over GST control). The binding signal [13] was 1.07 fold enrichment (6-mer frequency, TF over GST control).

For TAGATC, the binding signal [1] was 1.05 fold enrichment (6-mer frequency, TF over GST control), the binding signal [2] was 1.14 fold enrichment (6-mer frequency, TF over GST control) and the binding signal [4] was 1 fold enrichment (6-mer frequency, TF over GST control). For the same sequence, the binding signal [5] was 1.06 fold enrichment (6-mer frequency, TF over GST control), the binding signal [14] was 1.04 fold enrichment (6-mer frequency, TF over GST control) and the binding signal [15] was 1.21 fold enrichment (6-mer frequency, TF over GST control). The binding signal [8] was 1.06 fold enrichment (6-mer frequency, TF over GST control), the binding signal [9] was 1.06 fold enrichment (6-mer frequency, TF over GST control) and the binding signal [10] was 1.49 fold enrichment (6-mer frequency, TF over GST control). For the same sequence, the binding signal [11] was 1.13 fold enrichment (6-mer frequency, TF over GST control), the binding signal [16] was 1.2 fold enrichment (6-mer frequency, TF over GST control) and the binding signal [17] was 1.51 fold enrichment (6-mer frequency, TF over GST control). The binding signal [13] was 1.04 fold enrichment (6-mer frequency, TF over GST control).

With GAACAT the binding signal [1] was 1.01 fold enrichment (6-mer frequency, TF over GST control), the binding signal [2] was 1.02 fold enrichment (6-mer frequency, TF over GST control) and the binding signal [3] was 1.09 fold enrichment (6-mer frequency, TF over GST control). The binding signal [4] was 1.03 fold enrichment (6-mer frequency, TF over GST control), the binding signal [5] was 1.02 fold enrichment (6-mer frequency, TF over GST control) and the binding signal [14] was 1.05 fold enrichment (6-mer frequency, TF over GST control). The binding signal [6] was 1.04 fold enrichment (6-mer frequency, TF over GST control), the binding signal [7] was 1.01 fold enrichment (6-mer frequency, TF over GST control) and the binding signal [15] was 1.16 fold enrichment (6-mer frequency, TF over GST control). The binding signal [8] was 1.01 fold enrichment (6-mer frequency, TF over GST control), the binding signal [9] was 1.12 fold enrichment (6-mer frequency, TF over GST control) and the binding signal [10] was 1.81 fold enrichment (6-mer frequency, TF over GST control). The binding signal [11] was 1 fold enrichment (6-mer frequency, TF over GST control), the binding signal [16] was 1.01 fold enrichment (6-mer frequency, TF over GST control) and the binding signal [12] was 1.06 fold enrichment (6-mer frequency, TF over GST control). For the same sequence, the binding signal [17] was 1.03 fold enrichment (6-mer frequency, TF over GST control).
